# PubChem BioAssay AID651593 (National Center for Advancing Translational Sciences (NCATS), 2012)
# In all, about 1,100 compounds went through this assay and about 860 (78%) were called active. About 19% were inconclusive and are not listed. The set was probably picked from earlier hits. The list shows a part of the results. A number with no mark means an inactive call. Calls come from the whole dose curve; as a rule, active = well fitted activation curve with a large enough effect; inconclusive = small, poorly fitted or top-dose-only effect; inactive = flat fitted curve, though single readings scatter.
# Assay: qHTS of Nrf2 Activators: Hit Validation in Primary Assay; note: nearly all actives have a fitted effect of over 70% in size; for activation: 0% is about no effect
# Conditions: Nrf2/ARE reporter cell assay; Potency: activation; series mostly up to 46.1 µM; activation: at the top concentration
# Procedure, shortened: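 Luminescence from Steady-Glo lysis reagent, read after 30 min, reported ARE-luciferase activity in AREc32_fluc stable cells. Compounds were tested at several concentrations, incubated 24 h at 37 °C with 5% CO2 following overnight seeding.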
# Potency is the fitted concentration of half-maximal effect.
SMILES,Potency,activation [%]
Cc1sc(NC(=S)NC(=O)c2ccccc2)c(C#N)c1C,,17
Cc1ccc(Cn2c(/C=C/c3ccco3)nc3ccccc32)cc1,2.31 µM (active),
Cc1cccc(N=C2NC(=O)S/C2=C\c2ccco2)c1,3.26 µM (active),
O=C(CSc1ccc(-c2ccco2)nn1)N1CCCCC1,1.84 µM (active),
c1ccc(N2CC3CCc4ccccc4C3=N2)cc1 (configuration not stated),5.8 µM (active),
Cc1ccc(S(=O)(=O)c2nc(S(C)(=O)=O)sc2N2CCN(C)CC2)cc1,5.17 µM (active),
COC(=O)c1sccc1NC(=O)c1cc(C)on1,16.4 µM (active),
CCNc1nc(NCC)nc(N(C)/N=C/c2ccco2)n1,2.59 µM (active),
Cc1cc(C)c2c(N)c(C(=O)c3ccc(Br)cc3)oc2n1,4.11 µM (active),
c1ccc(-c2nc3c4ccccc4ccn3c2Cc2ccsc2)cc1,5.8 µM (active),
CC1CCCCC1NC(=O)COC(=O)c1c2c(nc3ccccc13)/C(=C/c1ccco1)CC2 (configuration not stated),8.2 µM (active),
CC(=O)c1cc2c(cc1NC(=O)CSc1nc3ccccc3o1)OCO2,8.2 µM (active),
Brc1ccccc1C1N=C(c2ccccc2)NO1 (configuration not stated),5.8 µM (active),
N=c1n(CCN2CCOCC2)c2ccccc2n1CC(=O)c1cccc([N+](=O)[O-])c1,2.91 µM (active),
O=C(Nc1c(O)c2ccccc2[nH]c1=O)c1ccco1,7.31 µM (active),
Cc1ccc(C(=O)/C=C/c2ccc(-c3ccccc3[N+](=O)[O-])o2)cc1,2.06 µM (active),
CC(=NNC(=O)CSc1nc2ccccc2o1)c1ccco1,7.31 µM (active),
COc1cc2c(cc1NC(=O)c1ccccc1F)CCCC2,6.51 µM (active),
Cc1c(CN(C)C)c2c(n1C)C(=O)c1ccc(Br)cc1-2,5.17 µM (active),
Cc1c(Cl)cccc1N=c1c([N+](=O)[O-])nn(-c2ccccc2)n1O,2.31 µM (active),
Nc1nc(Nc2ccccc2F)nc(NCc2ccco2)c1[N+](=O)[O-],2.31 µM (active),
Oc1ccccc1C1CC(c2cccs2)=NC(c2ccc(Cl)cc2)N1 (configuration not stated),13 µM (active),

SMILES,Potency,activation [%]
O=C(Nc1ccccc1C(=O)N/N=C/c1ccco1)c1ccccc1,2.31 µM (active),
COC(=O)c1ccccc1NC(=O)COc1ccccc1[N+](=O)[O-],2.59 µM (active),
O=C(/C=C/c1ccccc1Cl)Nc1nc(-c2cccs2)ns1,7.31 µM (active),
Cc1sc2ncnc(NCc3ccco3)c2c1C,3.66 µM (active),
O=C(COCc1cc(-c2cccs2)on1)Nc1cc(Cl)ccc1O,2.31 µM (active),
Cc1ccc(S(=O)(=O)c2nc(S(C)(=O)=O)sc2N2CC(C)OC(C)C2)cc1 (configuration not stated),18.4 µM (active),
O=C(Nc1nc2ccc(F)cc2s1)c1ccc([N+](=O)[O-])o1,3.66 µM (active),
O=c1nc2c(-c3ccccc3F)n[nH]n2c2ccccc12,2.59 µM (active),
O=c1oc2ccc(Cl)cc2nc1/C=C(\O)c1ccco1,14.6 µM (active),
Fc1ccc2cc(-c3ccsc3)ncc2c1,7.31 µM (active),
C#CCOc1ccc(/C=C2\SC(=S)N(Cc3cccnc3)C2=O)cc1,4.61 µM (active),
O=C1C(=Cc2cccc(Cl)c2)Cc2ccccc21,4.61 µM (active),
CC1Oc2ccccc2OC1C(=O)Nc1ccccn1 (configuration not stated),2.91 µM (active),
O=[N+]([O-])c1ccccc1/C=N/Nc1nccnc1Cl,16.4 µM (active),
CC(=O)c1ccccc1NC(=O)COC(=O)/C=C/c1ccc(C)o1,3.66 µM (active),
Cc1cc(=O)oc2c(C(=O)/C=C\c3cccs3)c(O)ccc12,9.2 µM (active),
CC(OC(=O)/C=C/c1ccc2ccccc2n1)C(=O)Nc1ccc(S(N)(=O)=O)cc1 (configuration not stated),20.6 µM (active),
COc1ccc([N+](=O)[O-])cc1C1NN=C(c2ccccc2O)S1 (configuration not stated),2.91 µM (active),
Cc1sc2ncnc(SCc3ccco3)c2c1C,2.91 µM (active),
COc1ccccc1NC(=O)/C=C\c1ccco1,1.84 µM (active),
Cc1cc(=O)n2nc(-c3ccccc3)sc2c1C#N,4.11 µM (active),
O=C(Nc1nccs1)c1cc(-c2ccco2)nc2ccccc12,8.2 µM (active),

SMILES,Potency,activation [%]
O=C1CC(C(=O)Nc2ccc(Cl)c(Cl)c2)S/C(=N\N=C\c2ccco2)N1 (configuration not stated),0.731 µM (active),
CC(=O)Nc1ccc(S(=O)(=O)c2ccnc3cc(Cl)ccc23)cc1,14.6 µM (active),
Nc1c(Cl)c(Cl)nc(C(=O)N/N=C/c2ccco2)c1Cl,2.59 µM (active),
Cc1sc2c(c1C)C(=O)NC(c1ccccc1F)N2 (configuration not stated),20.6 µM (active),
O=[N+]([O-])c1cccc(-c2cn(-c3ccccc3)c(=S)[nH]2)c1,,18.7
Cc1cc(C)cc(NC(=O)/C=C/c2ccc([N+](=O)[O-])s2)c1,2.31 µM (active),
Cc1ccnc(SCC(=O)c2ccc(Br)cc2)c1C#N,2.31 µM (active),
Clc1nc2sccn2c1/C=N/n1cnc2ccccc21,2.59 µM (active),
FC(F)(F)c1cc(-c2cccs2)nc(NCc2ccco2)n1,4.61 µM (active),
C#CCSc1nc(-c2cccs2)ccc1C#N,4.61 µM (active),
COC(=O)c1cc(S(=O)(=O)C(C)C)c(S(C)=O)s1 (configuration not stated),20.6 µM (active),
COC(=O)c1sccc1NC(=O)Nc1ccc(Cl)c(Cl)c1,14.6 µM (active),
NC(=O)c1c(NC(=O)c2ccc([N+](=O)[O-])o2)sc2c1CCCC2,2.91 µM (active),
Oc1c(-c2cc(-c3ccco3)[nH]n2)ccc2ccccc12,2.31 µM (active),
CCn1nc(C(=O)Nc2cccc3ccccc23)c(Cl)c1Cl,18.4 µM (active),
Cc1cc(CNC(=O)c2cccc([N+](=O)[O-])c2)c2ccccc2n1,,20.2
CC(/C=N/n1c(-c2ccncc2)n[nH]c1=S)=C\c1ccco1,2.59 µM (active),
CC1CN(c2sc(S(C)(=O)=O)nc2S(=O)(=O)c2ccc(Cl)cc2)CC(C)O1 (configuration not stated),6.51 µM (active),
O=C(/C=C/c1ccco1)Nc1ccccc1N1CCCCC1,1.16 µM (active),
O=C(Nc1ccccn1)c1csc2c1CCCC2,5.8 µM (active),
Cc1ccc(C)c(/C=N/Nc2ccccn2)c1,6.51 µM (active),
CCCNC(=O)c1ccc(S(=O)(=O)c2ccc(OC)cc2)c([N+](=O)[O-])c1,3.66 µM (active),

SMILES,Potency,activation [%]
c1ccc2nc3c(ccc4ccccc43)cc2c1,9.2 µM (active),
O=[N+]([O-])c1cc2c(cc1Br)-c1ccccc1C2,2.31 µM (active),
c1coc(-c2cnc3ccccc3n2)c1,5.17 µM (active),
O=C(Nc1ccc2c(c1)C(=O)NC2=O)c1ccccc1,20.6 µM (active),
Cn1c(N)c(C(=O)COC(=O)c2nc(Cl)ccc2Cl)c(=O)n(C)c1=O,1.46 µM (active),
CN1CCN(c2sc(S(C)(=O)=O)nc2S(=O)(=O)c2ccc(Cl)cc2)CC1,8.2 µM (active),
Brc1ccc(-c2csc(N/N=C/c3ccco3)n2)cc1,2.91 µM (active),
O=C(CCNc1cc(Cl)cc(Cl)c1)c1cccs1,6.51 µM (active),
O=[N+]([O-])c1ccc(Cl)c(/C=N/n2c(-c3ccncc3)n[nH]c2=S)c1,11.6 µM (active),
O=C(NCC1CCCO1)c1ccc([N+](=O)[O-])o1 (configuration not stated),23.1 µM (active),
COc1ccc(Cl)cc1NC(=O)CSc1c2c(nc3ccccc13)CCC2,18.4 µM (active),
Cc1cc(=O)oc2c(C(=O)/C=C/c3ccccc3)c(O)ccc12,2.59 µM (active),
CC(C)N(C(=O)COC(=O)c1ccccc1C(=O)c1ccc(Cl)c([N+](=O)[O-])c1)C(C)C,18.4 µM (active),
COc1ccc(-c2cc3ccccc3oc2=O)cc1NC(=O)c1ccc([N+](=O)[O-])o1,3.26 µM (active),
O=C(NC(=S)Nc1cccc2cccnc12)c1cccs1,2.91 µM (active),
CCCNc1ccc(-c2nc(-c3ccco3)no2)cc1[N+](=O)[O-],2.31 µM (active),
COc1cccc(NC(=O)c2cc(Cl)nnc2Cl)c1,18.4 µM (active),
CCCN(C(=O)c1ccco1)c1nnc(-c2ccccc2C)s1,8.2 µM (active),
Cc1ccc(OCC(=O)Nc2cccc3ccccc23)c([N+](=O)[O-])n1,11.6 µM (active),
CC(=O)NCCNc1nc2cc(-c3cscc3C)sc2c(=O)n1C,1.3 µM (active),
COC(=O)c1ccc2nc(-c3cccc(Br)c3)c(CC3CCCCC3)n2c1,13 µM (active),
COC(=O)c1sccc1NC(=O)c1cccc(OC)c1,7.31 µM (active),

SMILES,Potency,activation [%]
O=C(NCCc1ccccn1)c1c(-c2ccsc2)sc2ccccc12,2.31 µM (active),
Cc1ccccc1OCC(=O)Nc1ccccc1CO,6.51 µM (active),
Brc1ccccc1/C=N/Nc1ccccn1,6.51 µM (active),
O=C(/C=C/c1ccco1)Nc1ccc(-c2nc3ccccc3[nH]2)cc1,1.3 µM (active),
Cc1cccc(NC(=O)Nc2ccccc2[N+](=O)[O-])n1,8.2 µM (active),
O=C(CSc1ccc(-c2ccco2)nn1)N1CCCC1,1.84 µM (active),
O=C(Nc1ccc(F)cc1)c1nsc(Cl)c1Cl,1.64 µM (active),
O=C(CSc1nnc(-c2cccnc2)o1)c1cc2ccccc2oc1=O,18.4 µM (active),
C#CCSc1nnc(-c2sc3ccccc3c2Cl)o1,2.59 µM (active),
NS(=O)(=O)c1ccc(NC(=O)c2cc(-c3cccs3)nc3ccccc23)cc1,,14.1
Clc1ccc(C=Cc2ccccn2)c(Cl)c1,3.66 µM (active),
Clc1ccc2c(NCc3ccccn3)ncnc2c1,4.61 µM (active),
COC(=O)C(=C/C=C/c1ccco1)C(=O)OC,9.2 µM (active),
COc1ccc(Cl)cc1-c1nc(-c2ccncc2)no1,4.61 µM (active),
Cn1c(CC2C(=O)Nc3ccc(Br)cc32)nc2ccccc2c1=O (configuration not stated),,26
NC(=O)N/N=C/c1ccccc1OC(=O)c1ccccc1Br,3.26 µM (active),
CCN1CCN(c2sc(S(C)(=O)=O)nc2S(=O)(=O)c2ccc(Cl)cc2)CC1,14.6 µM (active),
Cn1c(=O)c2nc(NCc3ccccc3)sc2n(C)c1=O,1.46 µM (active),
O=C(Nc1cccc(F)c1)c1cc(-c2ccco2)nc2ccccc12,2.06 µM (active),
